# Assay results from PubChem BioAssay (EPA / NIEHS).
# Results filed as inconclusive are left out. Calls of active or inactive are those of the source. How the source made its calls, unless noted: active means hit-call score of the fitted dose curve at least 0.9, where 1 is the maximum; inconclusive means response in the unintended direction; inactive means score below 0.9.
# Experiments:
# [1] = ATG_XTT_Cytotoxicity: Cytotoxicity Assessment in the Attagene TRANS-FACTORIAL HepG2 Assay (AID 2283584);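 on AC50: cells exposed to compound for 24 h before reading; active means loss of viability signal versus DMSO baseline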
# Summary of the method: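 HepG2 human liver cells, transiently transfected with multiple GAL4-UAS reporter units, were dosed and read at 24 h by XTT as cell number. Loss of signal was fitted relative to DMSO negative control baseline.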
# [2] = TOX21_p53_BLA_p2_viability: Viability Assessment in the Tox21 HCT-116 p53 Agonism Beta-lactamase Assay, Phase 2 (AID 2283591);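 further: compound exposure lasted 16 h at 37 °C; actives lower the ATP signal meaning cytotoxicity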
# Summary of the method: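 Cytotoxicity readout: CellTiter-Glo ATP luminescence, 30 min at room temperature, after the beta-lactamase read. Cells were HCT116 exposed 16 h at 37C to compounds pin-transferred at 217-fold dilution from DMSO stocks.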
# [3] = CEETOX_H295R_CORTISOL: CeeTox H295R High-throughput Steroidogenesis Assay for Cortisol (AID 2283438; active means hit-call score of the fitted dose curve at least 0.9, where 1 is the maximum; inactive means score below 0.9;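 further: cortisol secreted into medium quantified by LC-MS/MS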); details: actives raise or lower the signal
# Summary of the method: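 H295R human adrenal cells were prestimulated 48 h with 10 uM forskolin, then exposed 48 h to test chemical (0.1% DMSO final). Medium cortisol was quantified by HPLC-MS/MS after MTBE extraction; bidirectional fitting relative to DMSO baseline.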
# [4] = CEETOX_H295R_DOC: CeeTox H295R High-throughput Steroidogenesis Assay for DOC (AID 2283439; active means hit-call score of the fitted dose curve at least 0.9, where 1 is the maximum; inactive means score below 0.9); details: actives raise or lower the signal
# Summary of the method: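 H295R adrenal cells prestimulated 48 h with 10 uM forskolin, then exposed 48 h to test chemical (0.1% DMSO final). Medium 11-deoxycorticosterone extracted with MTBE, quantified by HPLC-MS/MS; bidirectional fit versus DMSO baseline; MTT viability in same wells.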
# [5] = CEETOX_H295R_ESTRADIOL: CeeTox H295R High-throughput Steroidogenesis Assay for Estradiol (AID 2283440; active means hit-call score of the fitted dose curve at least 0.9, where 1 is the maximum; inactive means score below 0.9;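 further: estradiol secreted into medium quantified by LC-MS/MS after dansyl derivatisation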); details: actives raise or lower the signal
# Summary of the method: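 H295R adrenocortical cells were prestimulated with 10 uM forskolin for 48 h, then exposed to test chemical in 0.1% DMSO for 48 h. Medium estradiol was extracted with MTBE, dansyl-derivatized and quantified by HPLC-MS/MS; bidirectional fit versus DMSO.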
# [6] = CEETOX_H295R_ESTRONE: CeeTox H295R High-throughput Steroidogenesis Assay for Estrone (AID 2283441; active means hit-call score of the fitted dose curve at least 0.9, where 1 is the maximum; inactive means score below 0.9;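 further: estrone secreted into medium measured by LC-MS/MS after dansyl derivatization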); details: actives raise or lower the signal
# Summary of the method: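 H295R cells; 48 h forskolin (10 uM) prestimulation; 48 h compound exposure, 0.1% DMSO final. Medium estrone: MTBE extraction, dansyl derivatization, HPLC-MS/MS. Bidirectional fit vs DMSO.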
# [7] = CEETOX_H295R_PROG: CeeTox H295R High-throughput Steroidogenesis Assay for Progesterone (PROG) (AID 2283442; active means hit-call score of the fitted dose curve at least 0.9, where 1 is the maximum; inactive means score below 0.9;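 on AC50: human H295R adrenal cells primed with 10 µM forskolin before dosing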); details: actives raise or lower the signal
# Summary of the method: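 H295R human adrenal cells were prestimulated with 10 uM forskolin for 48 h, then exposed to test chemical (0.1% DMSO final) for 48 h. Medium progesterone was MTBE-extracted and quantified by HPLC-MS/MS, with bidirectional fitting against DMSO.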
# [8] = CEETOX_H295R_TESTO: CeeTox H295R High-throughput Steroidogenesis Assay for Testosterone (TESTO) (AID 2283457; active means hit-call score of the fitted dose curve at least 0.9, where 1 is the maximum; inactive means score below 0.9;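 on AC50: cells exposed to chemicals for 48 h before medium collection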); details: actives raise or lower the signal
# Summary of the method: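 H295R human adrenal cells in DMEM/F12 with ITS+ and Nu-Serum, exposed to chemicals for 48 h. Testosterone in medium measured by MTBE extraction, reverse-phase HPLC-MS/MS; bidirectional fit versus DMSO baseline. MTT viability checked in same wells.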
# [9] = TOX21_p53_BLA_p3_viability: Viability Assessment in the Tox21 HCT-116 p53 Agonism Beta-lactamase Assay, Phase 3 (AID 2283593);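 further: cells exposed to compound for 16 h before reading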
# Summary of the method: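 Cellular ATP was quantified by CellTiter-Glo luminescence, read after 30 min at room temperature. Beforehand, HCT116 cells (4000/well) received compound 5 h post-seeding, 217-fold diluted from DMSO, then incubated 16 h at 37C.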
# [10] = target: Cellular tumor antigen p53 (Homo sapiens) (UniProt P04637); assay: TOX21_p53_BLA_p3_ratio: Tox21 HCT-116 p53 Agonism Beta-lactamase Assay, Ratio, Phase 3 (AID 2283596)
# Summary of the method: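 HCT116 p53-bla cells (4000/well) given compound in DMSO (217-fold dilution) after 5 h, incubated 16 h at 37C. CCF4-AM substrate 2 h at room temperature; 460/530 nm emission ratio, gain fitted against DMSO.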
# Sequence of Cellular tumor antigen p53 (Homo sapiens) (P04637 whole entry, looked up): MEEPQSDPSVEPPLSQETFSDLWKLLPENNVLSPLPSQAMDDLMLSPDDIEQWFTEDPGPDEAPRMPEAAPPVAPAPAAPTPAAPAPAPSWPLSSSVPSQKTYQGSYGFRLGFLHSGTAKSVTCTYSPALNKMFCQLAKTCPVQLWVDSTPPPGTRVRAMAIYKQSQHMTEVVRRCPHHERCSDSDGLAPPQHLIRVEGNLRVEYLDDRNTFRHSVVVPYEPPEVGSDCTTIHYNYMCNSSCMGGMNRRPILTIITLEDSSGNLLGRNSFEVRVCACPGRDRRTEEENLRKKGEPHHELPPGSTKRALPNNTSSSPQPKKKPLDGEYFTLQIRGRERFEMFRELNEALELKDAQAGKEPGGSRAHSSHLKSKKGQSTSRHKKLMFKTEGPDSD
smiles,measurement,setting,value
CN(C)Cc1ccccc1O,outcome,[1],inactive
same,outcome,[2],inactive
CCCCCCCOC(=O)c1ccccc1C(=O)OCCCCCCC,outcome,[1],inactive
CC(C)c1ccccc1N,outcome,[1],inactive
CS(C)(=O)=O,outcome,[1],inactive
CC(=O)Nc1ccc(N=Nc2cc(C)ccc2O)cc1,outcome,[3],inactive
same,outcome,[4],inactive
same,outcome,[5],inactive
same,outcome,[6],inactive
same,AC50,[7],20.9 µM (active)
same,AC50,[8],31.5 µM (active)
same,outcome,[1],inactive
O[Si](c1ccccc1)(c1ccccc1)c1ccccc1,outcome,[1],inactive
CCc1c(Br)c(Br)c(Br)c(Br)c1Br,outcome,[1],inactive
CC(C)(C)c1ccc(OC2CCCCC2O)cc1 (centres undefined),outcome,[1],inactive
CO[Si](OC)(c1ccccc1)c1ccccc1,outcome,[1],inactive
C#C[C@]1(O)CC[C@H]2[C@@H]3CCc4cc(OC)ccc4[C@H]3CC[C@@]21C,outcome,[3],inactive
same,outcome,[4],inactive
same,AC50,[7],3.58 µM (active)
same,outcome,[1],inactive
same,outcome,[2],inactive
same,outcome,[9],inactive
same,outcome,[10],inactive
COC(OC(C)=O)c1ccccc1 (centres undefined),outcome,[1],inactive
c1ccc(-c2ccccc2-c2ccccc2)cc1,outcome,[1],inactive
CCCCCCS,outcome,[3],inactive
same,outcome,[4],inactive
same,outcome,[5],inactive
same,outcome,[6],inactive
same,outcome,[7],inactive
same,outcome,[8],inactive
same,outcome,[1],inactive
CCCCCCC(C)OC(=O)CCCCC(=O)OC(C)CCCCCC (centres undefined),outcome,[1],inactive
Cc1cccc(N(C)C)c1,outcome,[3],inactive
same,outcome,[4],inactive
same,outcome,[5],inactive
same,outcome,[6],inactive
same,outcome,[7],inactive
same,outcome,[8],inactive
same,outcome,[1],inactive
CC(C)=CCCC(C)CCOC(=O)C(C)C (centres undefined),outcome,[1],inactive
Nc1ccc(Oc2cccc(Oc3ccc(N)cc3)c2)cc1,AC50,[3],3.6 µM (active)
same,outcome,[4],inactive
same,outcome,[5],inactive
same,outcome,[6],inactive
same,AC50,[7],3.9 µM (active)
same,outcome,[1],inactive
CCCCOCCOCCOC(=O)CCCCC(=O)OCCOCCOCCCC,outcome,[1],inactive
O=C(OCCOCCOCCOC(=O)c1ccccc1)c1ccccc1,outcome,[1],inactive
same,outcome,[2],inactive
CCCCC(CC)COP(=O)(O)OCC(CC)CCCC (centres undefined),AC50,[1],146 µM (active)
c1ccc(B(c2ccccc2)c2ccccc2)cc1,outcome,[3],inactive
same,AC50,[4],8.03 µM (active)
same,AC50,[7],12.6 µM (active)
same,outcome,[1],inactive
same,outcome,[2],inactive
same,outcome,[9],inactive
CC(Cc1ccc(O)c(O)c1)C(C)Cc1ccc(O)c(O)c1 (centres undefined),AC50,[3],78.3 µM (active)
same,AC50,[4],11.7 µM (active)
same,outcome,[5],inactive
same,outcome,[6],inactive
same,AC50,[7],13.9 µM (active)
same,outcome,[1],inactive
same,AC50,[2],63.6 µM (active)
same,AC50,[9],86.7 µM (active)
same,AC50,[10],75.1 µM (active)
CC(C)OC(=O)c1ccccc1C(=O)OC(C)C,outcome,[1],inactive
C=CC/C=C/C/C=C/C/C=C/C,outcome,[1],inactive
CCN(Cc1cccc(S(=O)(=O)O)c1)c1ccc(C(=C2C=CC(=[N+](CC)Cc3cccc(S(=O)(=O)O)c3)C=C2)c2ccc(O)cc2S(=O)(=O)[O-])cc1,outcome,[1],inactive
